In the supplement of paper PMC8975748:
± gives the standard deviation of the averaged measurements.

How the values were obtained:
[1] = system: Saccharomyces cerevisiae BY4741 SeMeCo community; assay: mean cell size (pixel area) (pixels); higher = larger cells; conditions: 10 µM; 24 h; SM minimal medium
How it was run: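 Drug was acoustically predosed into 384-well plates to a final 10 µM in SM medium, and each well received 70 µl of Saccharomyces cerevisiae BY4741 diluted to OD600 = 0.3 from an overnight preculture at OD600 = 1.0. This four-plasmid fluorescent community carries one fluorescent marker per plasmid, and each plasmid complements one auxotrophy. After 24 h, the cells were fixed with paraformaldehyde and imaged by automated confocal microscopy, and Harmony analysis yielded mean cell pixel area per well. Each value is averaged over 3 replicates. Same SeMeCo high-content imaging drug screen: Selleck FDA-approved drugs at 10 µM, 24 h in SM medium, 384-well plates, 3 replicates.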

[2] = system: Saccharomyces cerevisiae BY4741 SeMeCo community; assay: z-score of prototroph abundance vs DMSO median; higher = larger share of this subpopulation than in DMSO controls; conditions: 10 µM; 24 h; SM minimal medium; subpopulation (auxotrophy): Prototroph
How it was run: (§1)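 Scoring was based on each subpopulation's abundance, expressed as a z-score against the vehicle-well median. A Saccharomyces cerevisiae BY4741 community with four plasmids, each restoring one auxotrophy and encoding a distinct fluorescent protein, was pre-grown overnight to OD600 1.0, diluted to 0.3, and added at 70 µl to 384-well plates acoustically predosed with library drugs (10 µM final). It then grew 24 h in minimal SM medium before paraformaldehyde fixation and automated confocal microscopy, with single-auxotroph fluorescent strains setting thresholds and autofluorescence correction.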

[3] = system: Saccharomyces cerevisiae BY4741 SeMeCo community; assay: z-score of subpopulation abundance vs DMSO median, subpopulation auxotrophic for M; higher = larger share of this subpopulation than in DMSO controls; conditions: 10 µM; 24 h; SM minimal medium; subpopulation (auxotrophy): M
How it was run: as §1

[4] = system: Saccharomyces cerevisiae BY4741 SeMeCo community; assay: z-score of subpopulation abundance vs DMSO median, subpopulation auxotrophic for L; higher = larger share of this subpopulation than in DMSO controls; conditions: 10 µM; 24 h; SM minimal medium; subpopulation (auxotrophy): L
How it was run: as §1

[5] = system: Saccharomyces cerevisiae BY4741 SeMeCo community; assay: z-score of subpopulation abundance vs DMSO median, subpopulation auxotrophic for U; higher = larger share of this subpopulation than in DMSO controls; conditions: 10 µM; 24 h; SM minimal medium; subpopulation (auxotrophy): U
How it was run: as §1

[6] = system: Saccharomyces cerevisiae BY4741 SeMeCo community; assay: z-score of subpopulation abundance vs DMSO median, subpopulation auxotrophic for H; higher = larger share of this subpopulation than in DMSO controls; conditions: 10 µM; 24 h; SM minimal medium; subpopulation (auxotrophy): H
How it was run: as §1

[7] = system: Saccharomyces cerevisiae BY4741 SeMeCo community; assay: z-score of subpopulation abundance vs DMSO median, subpopulation auxotrophic for LU; higher = larger share of this subpopulation than in DMSO controls; conditions: 10 µM; 24 h; SM minimal medium; subpopulation (auxotrophy): LU
How it was run: as §1

[8] = system: Saccharomyces cerevisiae BY4741 SeMeCo community; assay: z-score of subpopulation abundance vs DMSO median, subpopulation auxotrophic for LM; higher = larger share of this subpopulation than in DMSO controls; conditions: 10 µM; 24 h; SM minimal medium; subpopulation (auxotrophy): LM
How it was run: as §1

[9] = system: Saccharomyces cerevisiae BY4741 SeMeCo community; assay: z-score of subpopulation abundance vs DMSO median, subpopulation auxotrophic for HM; higher = larger share of this subpopulation than in DMSO controls; conditions: 10 µM; 24 h; SM minimal medium; subpopulation (auxotrophy): HM
How it was run: as §1

[10] = system: Saccharomyces cerevisiae BY4741 SeMeCo community; assay: z-score of subpopulation abundance vs DMSO median, subpopulation auxotrophic for HU; higher = larger share of this subpopulation than in DMSO controls; conditions: 10 µM; 24 h; SM minimal medium; subpopulation (auxotrophy): HU
How it was run: as §1

[11] = system: Saccharomyces cerevisiae BY4741 SeMeCo community; assay: z-score of subpopulation abundance vs DMSO median, subpopulation auxotrophic for UM; higher = larger share of this subpopulation than in DMSO controls; conditions: 10 µM; 24 h; SM minimal medium; subpopulation (auxotrophy): UM
How it was run: as §1

[12] = system: Saccharomyces cerevisiae BY4741 SeMeCo community; assay: z-score of subpopulation abundance vs DMSO median, subpopulation auxotrophic for HL; higher = larger share of this subpopulation than in DMSO controls; conditions: 10 µM; 24 h; SM minimal medium; subpopulation (auxotrophy): HL
How it was run: as §1

[13] = system: Saccharomyces cerevisiae BY4741 SeMeCo community; assay: z-score of subpopulation abundance vs DMSO median, subpopulation auxotrophic for HLM; higher = larger share of this subpopulation than in DMSO controls; conditions: 10 µM; 24 h; SM minimal medium; subpopulation (auxotrophy): HLM
How it was run: as §1

[14] = system: Saccharomyces cerevisiae BY4741 SeMeCo community; assay: z-score of subpopulation abundance vs DMSO median, subpopulation auxotrophic for LUM; higher = larger share of this subpopulation than in DMSO controls; conditions: 10 µM; 24 h; SM minimal medium; subpopulation (auxotrophy): LUM
How it was run: as §1

[15] = system: Saccharomyces cerevisiae BY4741 SeMeCo community; assay: z-score of subpopulation abundance vs DMSO median, subpopulation auxotrophic for HLUM; higher = larger share of this subpopulation than in DMSO controls; conditions: 10 µM; 24 h; SM minimal medium; subpopulation (auxotrophy): HLUM
How it was run: as §1

[16] = system: Saccharomyces cerevisiae BY4741 SeMeCo community; assay: z-score of subpopulation abundance vs DMSO median, subpopulation auxotrophic for HUM; higher = larger share of this subpopulation than in DMSO controls; conditions: 10 µM; 24 h; SM minimal medium; subpopulation (auxotrophy): HUM
How it was run: as §1

Compound	mean cell size [1]	z-score of prototroph abundance [2]	z-score of subpopulation abundance [3]	z-score of subpopulation abundance [4]	z-score of subpopulation abundance [5]	z-score of subpopulation abundance [6]	z-score of subpopulation abundance [7]	z-score of subpopulation abundance [8]	z-score of subpopulation abundance [9]	z-score of subpopulation abundance [10]	z-score of subpopulation abundance [11]	z-score of subpopulation abundance [12]	z-score of subpopulation abundance [13]	z-score of subpopulation abundance [14]	z-score of subpopulation abundance [15]	z-score of subpopulation abundance [16]
O=C(Nc1cc(Cl)cc(Cl)c1O)c1c(O)c(Cl)cc(Cl)c1Cl [Oxyclozanide]	12.2 ± 0.31	2.11	-2.38	-0.21	-0.91	-2.53	-0.32	-0.51	-2.11	-1.36	-1.83	1.03	0.96	-0.27	2.05	–
CCCCC(F)(F)[C@@]1(O)CC[C@H]2[C@@H](CC(=O)[C@@H]2CCCCCCC(=O)O)O1 [Lubiprostone]	12.6 ± 0.28	–	-0.11	–	0.27	-0.12	-0.53	-1.08	-0.8	-0.05	-0.29	-0.29	-1.01	–	–	-1.08
C[C@]12CC[C@@H]3c4ccc(OC(=O)c5ccccc5)cc4CC[C@H]3[C@@H]1CC[C@@H]2O [Estradiol Benzoate]	12.4 ± 0.25	-0.27	0.35	0.05	-0.43	-0.36	–	0.31	0.05	-0.12	0.15	-0.31	-0.6	0.37	-0.15	0.38
CCCCCCCCCC(=O)NC1C(Oc2c3cc4cc2Oc2ccc(cc2Cl)C(OC2OC(CO)C(O)C(O)C2NC(C)=O)C2NC(=O)C(NC(=O)C4NC(=O)C4NC(=O)C(Cc5ccc(c(Cl)c5)O3)NC(=O)C(N)c3ccc(O)c(c3)Oc3cc(O)cc4c3)c3ccc(O)c(c3)-c3c(OC4OC(CO)C(O)C(O)C4O)cc(O)cc3C(C(=O)O)NC2=O)OC(CO)C(O)C1O (configuration not stated) [Teicoplanin]	–	-0.99	0.97	–	–	0.94	0.07	0.75	1.4	0.39	0.78	1.01	-0.07	0.85	-0.79	1.19
CCOc1ccc(NC(C)=O)cc1 [Phenacetin]	12.6 ± 0.17	-0.61	0.1	–	0.86	0.23	0.1	-1.19	0.08	0.77	0.96	–	0.8	-0.17	0.17	1.17
C#C[C@]1(O)CC[C@H]2[C@@H]3CCC4=CC(=O)CC[C@@H]4[C@H]3C(=C)C[C@@]21CC [Etonogestrel]	12.4 ± 0.14	–	-1.48	-0.43	1.19	–	0.5	-0.7	-1.24	–	0.08	-0.29	–	-0.63	-0.23	-0.52
CCOC(=O)C1=C[C@@H](OC(CC)CC)[C@H](NC(C)=O)[C@@H](N)C1 [Oseltamivir Phosphate]	–	–	-0.5	–	-1.55	0.58	–	0.27	-0.4	-0.98	-1.29	0.28	0.29	-0.21	0.24	–
